Reference: PubChem BioAssay AID504834 (National Center for Advancing Translational Sciences (NCATS), 2011)
Screen size: about 320,000 compounds; about 22,000 (6.9%) were called active. Where a call stands in place of a potency, no number is given. Not shown: some 27% with an inconclusive outcome. The full list was thinned out, with actives kept by preference. A number with no mark means an inactive call. Calls come from the whole dose curve; as a rule, active = well fitted inhibition curve with a large enough effect; inconclusive = small, poorly fitted or top-dose-only effect, or another doubt; inactive = no such curve, though single readings can be large or run the other way.

Experiment: Primary qHTS for delayed death inhibitors of the malarial parasite plastid, 96 hour incubation
Details: P. falciparum luciferase reporter growth; series mostly up to 28.7 µM
Method in brief: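 96 h incubation, 37 C, 5% CO2, of luciferase-reporter P. falciparum-infected RBCs (2% hematocrit, 0.05% parasitemia final) with test compounds; endpoint luminescence.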
Potency is the fitted concentration of half-maximal effect.

SMILES	Potency	activity change, negative = inhibition
CCc1ccnc(NC(=O)Nc2ccc(OCc3ccccc3)cc2)c1	inactive	
Cc1cccc(NC(=O)CCN2CC(C)CC(C)C2)c1 (configuration not stated)	inactive	
N/C(=N\OC(=O)Cc1ccccc1[N+](=O)[O-])c1ccc(Br)cc1		12.7% [at 5.75 µM]
CCOCCc1nn2c(=O)cc(CSCC(=O)Nc3cccc(C)c3C)nc2s1	inactive	
Cc1nn(CC(=O)N/N=C/c2ccc(F)cc2)c(C)c1[N+](=O)[O-]	inactive	
CC(=O)Nc1ccc(S(=O)(=O)Nc2nc(-c3ccc(C(C)(C)C)cc3)cs2)cc1	1.65 µM (active)	
CC(=O)Nc1ccc(-c2csc(NC=C3C(=O)OC(C)(C)OC3=O)n2)cc1	inactive	
CC(=O)N1CC[n+]2c(-c3ccc([N+](=O)[O-])cc3)csc21	inactive	
O=c1[nH]c(N2CCN(Cc3ccc4c(c3)OCO4)CC2)nc2c1CCCC2	7.38 µM (active)	
Cc1csc(NC(=S)Nc2cccc(Cl)c2)n1	inactive	
COc1ccccc1NC(=O)C(C)OC(=O)CC1CCCC1 (configuration not stated)	inactive	
O=Cc1cn(-c2ccccc2)nc1-c1ccccn1	inactive	
Cc1c(Cl)cccc1NC(=S)NCC(O)c1ccccc1 (configuration not stated)	inactive	
COC(=O)COc1ccc2c(=O)c(Oc3ccccc3Br)coc2c1	inactive	
CCn1cc(C(=O)NCc2ccc3c(c2)OCO3)c2cc(OC)c(OC)cc2c1=O	inactive	
C=CCNC(=O)c1ccccc1SCc1c(C)noc1C	inactive	
CCn1cc(C(=O)NCCO)c(=O)c2cc(F)c(N3CCN(C)CC3)cc21	inactive	
Cc1c(NC(=O)Nc2cccc([N+](=O)[O-])c2)c(=O)n(-c2ccccc2)n1C	3.7 µM (active)	
Cc1cc(Nc2ccc(C(=O)N3CCCCC3)cc2)c2cccc(C)c2n1	inactive	
c1ccc(-c2nnc(N3CCOCC3)c3ccccc23)cc1	inactive	
COc1cc(C(=S)N2CCOCC2)ccc1O	inactive	
CC1CCCN(C(C(=O)Nc2ccc(C(C)C)cc2)c2ccc3c(c2)OCO3)C1 (configuration not stated)	inactive	
NCCCCC(N)C(=O)O (configuration not stated)	inactive	

SMILES	Potency	activity change, negative = inhibition
COC(=O)c1ccccc1NC(=O)CSc1nc2c(c(=O)[nH]1)CCC2	inactive	
Cc1ccc(Cn2ccc(NC(=O)c3cc(C(C)C)on3)n2)cc1	inactive	
CCN(CC)S(=O)(=O)c1ccc(N2CCOCC2)c(NC(=O)C2COc3ccccc3O2)c1 (configuration not stated)	inactive	
Cc1cc([N+](=O)[O-])ccc1NCc1cccc([N+](=O)[O-])c1	10.4 µM (active)	
Cc1nnc(SCC(=O)N/N=C/c2cn(-c3ccccc3)nc2-c2ccc(F)cc2)n1-c1ccccc1	inactive	
CCO[C@@H]1OC(C(N)=O)=C[C@H](c2ccc(Br)cc2)[C@H]1CCCO	inactive	
CCc1cccc(NC(=O)CCC(=O)O)c1	inactive	
CC(C)(C)NC(=O)CSc1nnc(NC(=O)CCc2ccccc2)s1	inactive	
O=C(Cc1ccccc1)N1CCN(S(=O)(=O)c2ccc([N+](=O)[O-])cc2)CC1	inactive	
COc1cc(OC)c(NC(=O)C2CCCN2C(=O)OCc2ccccc2)cc1Cl (configuration not stated)	inactive	
COC(=O)CN1C(C)=Nc2ccc(Br)cc2C1c1ccccc1 (configuration not stated)	inactive	
Cc1ccc(S(=O)(=O)N2CCN(C)CC2)cc1	inactive	
COc1ccc(/C=N/OCc2ccccc2C#N)c(OC)c1	inactive	
Cn1c(CO)cnc1SCc1ccccc1	inactive	
Cc1ccc(S(=O)(=O)N(Cc2cccc([N+](=O)[O-])c2)C(=O)N2CCN(C)CC2)cc1	inactive	
CCCCNC(=O)N(O)C1N(/N=C/c2ccccc2O)C(=S)SC1(C)C (configuration not stated)	3.29 µM (active)	
Oc1ccc(Br)cc1/C=N/Nc1ccccn1	inactive	
O=C(Nc1ccncc1)c1ccc(Cl)c([N+](=O)[O-])c1	inactive	
COc1cccc(N(CC(=O)NC2CCCCCC2)S(=O)(=O)c2ccccc2)c1	13.1 µM (active)	
Cc1ccnc(NC(=O)CCC(=O)N(CC(=O)NCCc2ccccc2)Cc2cccs2)c1	inactive	
Cc1noc(C)c1C(=O)NCC1COc2ccccc2O1 (configuration not stated)	inactive	
O=C(COC(=O)Cc1ccccc1F)NNC(=O)c1ccc(Cl)cc1	inactive	
CCCCCc1c(C)nc(N2CCN(Cc3ccc4c(c3)OCO4)CC2)[nH]c1=O	inactive	

SMILES	Potency	activity change, negative = inhibition
Cc1ccc(C)c(C(=O)N2CCC(n3nccc3NC(=O)C3CC3)CC2)c1	inactive	
CC1CCN(S(=O)(=O)c2ccc(NC(=O)C3CC(=O)N(c4ccccc4)C3)cc2)CC1 (configuration not stated)	inactive	
COCC(=O)Nc1c(C(=O)N2CCCC2)oc2ccccc12	inactive	
COc1ccc(-n2c(SCC(=O)OC(C)C)nnc2-c2ccccn2)cc1	2.08 µM (active)	
CN(CC1CCCO1)S(=O)(=O)c1ccc(C(=O)Nc2ccc(F)cc2)cc1 (configuration not stated)	inactive	
S=C(NNC(=S)NC1CC2C=CC1C2)NC1CC2C=CC1C2 (configuration not stated)	9.28 µM (active)	
O=C(CCNC(=O)c1ccccc1Cl)NCc1ccco1	inactive	
COc1cc(OC)cc(C(=O)Nc2ccc(S(=O)(=O)Nc3cc(C)on3)cc2)c1	inactive	
O=C(COc1ccc(F)cc1)N(CC1=CCS(=O)(=O)C1)c1ccccc1	inactive	
O=C(CS(=O)(=O)c1ccccc1)Nc1ccc(S(=O)(=O)Nc2ccccn2)cc1	inactive	
CCOC(=O)NN1C(=O)c2ccccc2NC1c1ccccc1O (configuration not stated)	14.7 µM (active)	
Cc1nn(-c2ccccc2)c(C)c1NC(=O)CCl	3.7 µM (active)	
O=C1C=CC(=O)N1c1ccc(N2CCCCC2)cc1	inactive	
CN(C(=O)c1ccccn1)c1nnc(-c2ccccn2)s1	inactive	
CN1CCN(Cc2c(C(=O)N3CCc4ccccc4C3)nc3ccc(Cl)cn23)CC1	inactive	
FC(F)(F)Oc1ccc(-c2cn3cccnc3n2)cc1	inactive	
Cn1c(SCC(=O)NC2CCCCC2)nnc1-c1ccc(N)cc1	inactive	
Cc1ccc(S(=O)(=O)c2c[nH]c3ccc(Cl)cc3c2=O)cc1	inactive	
O=C1CN(C(=O)CN2C(=O)NC3(CCCCC3)C2=O)c2ccccc2N1	14.7 µM (active)	
Cc1c(S(=O)(=O)N2CC(C)CC(C)C2)c(=O)n(C)c(=O)n1C (configuration not stated)	inactive	
CCCSc1nc2c(c(=O)n(C)c(=O)n2C)n1Cc1ccc(C)cc1	13.1 µM (active)	
